Compounds without any hit were thinned out: in the full panel of roughly 83,000, 20% have a hit.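 Interpretation: 100, growth as untreated; towards 0, rising growth inhibition; 0, no net growth; 0 to -100, cell death. Compounds scoring below 10 were considered active.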 Values without a mark were called inactive. Calls of active or inactive are those of the source.
Assays:
Assay in all cases: NCI-60 one-dose screen, 48 h (100 = growth as untreated, 0 = no growth, -100 = all killed)
Conditions in all cases: 10 µM
[1] = system: HCT-15 colon
[2] = system: HT29 colon
[3] = system: SNB-75 CNS
[4] = system: SNB-19 CNS
[5] = system: U251 CNS
[6] = system: PC-3 prostate
[7] = system: SK-MEL-5 melanoma
[8] = system: UACC-62 melanoma
[9] = system: LOX IMVI melanoma
[10] = system: SK-MEL-28 melanoma
[11] = system: SK-MEL-2 melanoma
[12] = system: EKVX NSCLC
[13] = system: SN12C renal
[14] = system: UO-31 renal
[15] = system: TK-10 renal
[16] = system: ACHN renal
[17] = system: CAKI-1 renal
[18] = system: A498 renal
[19] = system: MOLT-4 leukemia
[20] = system: CCRF-CEM leukemia

| SMILES | growth [1] | growth [2] | growth [3] | growth [4] | growth [5] | growth [6] | growth [7] | growth [8] | growth [9] | growth [10] | growth [11] | growth [12] | growth [13] | growth [14] | growth [15] | growth [16] | growth [17] | growth [18] | growth [19] | growth [20] |
| --- | --- | --- | --- | --- | --- | --- | --- | --- | --- | --- | --- | --- | --- | --- | --- | --- | --- | --- | --- | --- |
| COC[C@@H](CC(C)C)N=C1N/C(=C\c2ccc3ncsc3c2)C(=O)N1C | 2.01% (active) | 6.85% (active) | 27.5% | 14.6% | 15.4% | 23.6% | -57.3% (active) | -64.9% (active) | -51.2% (active) | -1.69% (active) | -82.2% (active) | 15% | 9.83% (active) | -19.4% (active) | 27.4% | -1.55% (active) | 2.83% (active) | -15.4% (active) | 9.06% (active) | – |
| O=C(CN1CCN(c2ncnc3c2cnn3-c2ccccc2)CC1)Nc1nncs1 | -30.7% (active) | -61.5% (active) | -75% (active) | 58.4% | -72.5% (active) | -36.1% (active) | 29.4% | 17.4% | -87.4% (active) | 72.3% | 28% | -44.8% (active) | -54.7% (active) | -97.2% (active) | -56.5% (active) | -87.5% (active) | -95.7% (active) | 49% | 3.73% (active) | – |
| N#Cc1ccc(-c2nn(-c3ccc(C(=O)O)cc3)cc2CNc2cc(Cl)cc(C(F)(F)F)c2)cc1 | 7.93% (active) | 18.8% | 31% | 20.9% | 18.5% | 14.1% | -64.1% (active) | -48.8% (active) | -24% (active) | 12.2% | 8.11% (active) | 22.8% | 18.4% | 25% | – | 17.3% | 20.8% | 39.8% | 6.25% (active) | 5.2% (active) |
| COc1cccc2nc(Nc3ccc(F)c(NC(=O)c4ccc(CN5CCN(C)CC5)c(C(F)(F)F)c4)c3)ccc12 | -83% (active) | -30.2% (active) | -3.82% (active) | -49.2% (active) | -42.7% (active) | -8.36% (active) | -94.9% (active) | -82.1% (active) | -100% (active) | -84% (active) | 14.6% | 13% | 26.8% | 5.08% (active) | – | 0.664% (active) | -2.36% (active) | 77% | -16.5% (active) | -3% (active) |
| Cc1nc2c(cnn2-c2ccccc2)c(=O)n1-c1ccc(NC(=O)c2ccc(F)cc2)cc1 | 66.1% | 63.5% | 64.5% | 80.4% | 81.1% | 53.1% | -15.4% (active) | 63.1% | 61.8% | 83.8% | 77.9% | 30.2% | 74.4% | – | 71% | 61% | 65.7% | 86.8% | 5.38% (active) | 34.8% |
| CCOC(=O)N/C(=C1/OCCN1C)[P+](c1ccccc1)(c1ccccc1)c1ccccc1 | 98.5% | 60.3% | 84.3% | 71.6% | 66.3% | 50.5% | 82.8% | 51% | 57.5% | 61.3% | 79.9% | 64.3% | 76.6% | 87.2% | – | 107% | 102% | 115% | 83.7% | 67.5% |
| COc1cnc2c(c1)C(=O)c1c-2n(CCCNCCO)c(=O)c2cc(OC)c(OC)cc12 | 32.3% | 12.1% | 59.6% | 18.7% | 20.8% | 43.2% | 12% | -2.88% (active) | -78% (active) | 70.2% | 104% | 87.9% | 18.4% | 34% | 101% | 3.42% (active) | 12% | – | 12.8% | 12.8% |
